Test results from PubChem BioAssay (NCATS).
Records with an inconclusive call do not appear. Where a call stands in place of a potency, no number is given. A number with no mark means an inactive call. Calls of active or inactive are those of the source. Calls come from the whole dose curve; as a rule, active = well fitted curve in the direction sought with a large enough effect; inconclusive = small, poorly fitted or top-dose-only effect, or another doubt; inactive = no such curve, though single readings can be large; an effect the other way counts as inactive or inconclusive.

What was measured:
HEK293 = assay: Cytotoxic Profiling of Annotated Libraries Using Quantitative High-Throughput Screening (AID 1296008); conditions: Five cell lines viability, CellTiter-Glo ATP luminescence, 48-72 h; max response: hits give low values; note: nearly all actives have a fitted effect of over 60% in size; note: potency is the fitted concentration of half-maximal effect
Summary of the method: (§1)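 Cytotoxicity was measured as CellTiter-Glo ATP luminescence, read after 10 min at room temperature. Compound treatment of the cells lasted 48 or 72 hr at 37 degrees Celsius in a qHTS format.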

KB-3-1 = assay: as above; conditions: Five cell lines viability, CellTiter-Glo ATP luminescence, 48-72 h; max response: hits give low values
Summary of the method: as §1

NIH3T3 = assay: as above; conditions: Five cell lines viability, CellTiter-Glo ATP luminescence, 48-72 h; max response: hits give low values
Summary of the method: as §1

C33A = assay: Primary qHTS to identify gynecologic anti-cancer compounds using libraries of approved drugs and bioactive compounds (AID 1345084); conditions: Gynecologic cancer cell panel viability, ATPlite luminescence, 48 h; series mostly up to 57.5 µM; note: nearly all actives have a fitted effect of over 55% in size
Summary of the method: (§2)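 Cell viability after 48 h drug treatment, ATPlite luminescence readout; five doses.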

CAOV3 = assay: as above; conditions: Gynecologic cancer cell panel viability, ATPlite luminescence, 48 h; series mostly up to 57.5 µM
Summary of the method: as §2

CASKI = assay: as above; conditions: Gynecologic cancer cell panel viability, ATPlite luminescence, 48 h; series mostly up to 57.5 µM
Summary of the method: as §2

Es-2 = assay: as above; conditions: Gynecologic cancer cell panel viability, ATPlite luminescence, 48 h; series mostly up to 57.5 µM
Summary of the method: as §2

HeLa = assay: as above; conditions: Gynecologic cancer cell panel viability, ATPlite luminescence, 48 h; series mostly up to 57.5 µM
Summary of the method: as §2

Hek293T = assay: as above; conditions: Gynecologic cancer cell panel viability, ATPlite luminescence, 48 h, control line for the selectivity index; series mostly up to 57.5 µM
Summary of the method: as §2

JEG-3 = assay: as above; conditions: Gynecologic cancer cell panel viability, ATPlite luminescence, 48 h; series mostly up to 57.5 µM
Summary of the method: as §2

COc1cc(O)c2c(c1)C1=CC(O)C(O)CC1(C)OC2=O (stereo not given)
max response (HEK293): -5.55% | outcome (KB-3-1): inactive | max response (NIH3T3): -6.33% | Potency (C33A): inactive | Potency (CAOV3): inactive | Potency (CASKI): inactive | Potency (Es-2): inactive | Potency (HeLa): inactive | Potency (Hek293T): inactive | Potency (JEG-3): inactive

CC1OC2OC(=O)C3(C)CC4=C(CO)C5=C(CC(=O)C4(C)C(C1=O)C23)C(C)(C)OC(=O)C5 (stereo not given)
max response (HEK293): -12.2% | max response (KB-3-1): 2.12% | max response (NIH3T3): -2.31% | Potency (C33A): inactive | Potency (CAOV3): inactive | Potency (CASKI): inactive | Potency (Es-2): inactive | Potency (HeLa): inactive | Potency (Hek293T): inactive | Potency (JEG-3): inactive

CS(=O)(=O)c1ccc([C@H](CC2CCCC2)C(=O)Nc2nccs2)cc1
max response (HEK293): -58% | outcome (KB-3-1): inactive | max response (NIH3T3): -48.7% | Potency (C33A): inactive | Potency (CAOV3): inactive | Potency (CASKI): inactive | Potency (Es-2): inactive | Potency (HeLa): inactive | Potency (Hek293T): inactive | Potency (JEG-3): inactive

O=C1CSc2ccccc2N1Cc1cccc(C(F)(F)F)c1
max response (HEK293): -20.3% | max response (KB-3-1): -14% | max response (NIH3T3): 4.03% | Potency (C33A): inactive | Potency (CAOV3): inactive | Potency (CASKI): inactive | Potency (Es-2): inactive | Potency (HeLa): inactive | Potency (Hek293T): inactive | Potency (JEG-3): inactive

CC(C)C[C@H](CC(=O)NO)C(=O)N[C@@H](Cc1ccc2ccccc2c1)C(=O)N[C@@H](C)C(=O)NCCN
max response (HEK293): 0.393% | max response (KB-3-1): 7.03% | max response (NIH3T3): -2.62% | Potency (C33A): inactive | Potency (CAOV3): inactive | Potency (CASKI): inactive | Potency (Es-2): inactive | Potency (HeLa): inactive | Potency (Hek293T): inactive | Potency (JEG-3): inactive

CC[C@@](C)(Nc1ccnc(-c2c[nH]c3ncccc23)n1)C(=O)NCC(F)(F)F
max response (HEK293): -4.43% | outcome (KB-3-1): inactive | Potency (NIH3T3): 14.6 µM (active) | Potency (C33A): inactive | Potency (CAOV3): inactive | Potency (CASKI): inactive | Potency (Es-2): inactive | Potency (HeLa): inactive | Potency (Hek293T): inactive | Potency (JEG-3): inactive

C[C@@H]1C(=O)O[C@H]2[C@@H](O)C34[C@H]5C[C@@H](C(C)(C)C)C36[C@@H](OC(=O)[C@@H]6O)O[C@@]4(C(=O)O5)[C@@]12O (stereo not given in full)
max response (HEK293): -1.43% | max response (KB-3-1): -6.44% | max response (NIH3T3): -0.498% | Potency (C33A): inactive | Potency (CAOV3): inactive | Potency (CASKI): inactive | Potency (Es-2): inactive | Potency (HeLa): inactive | Potency (Hek293T): inactive | Potency (JEG-3): inactive

COC(=O)C[C@H]1C(C)(C)[C@H](OC(=O)C(C)C)[C@@]2(O)C(=O)[C@]1(C)C1CC[C@]3(C)C(CC(=O)O[C@H]3c3ccoc3)[C@]13O[C@@H]32 (stereo not given in full)
max response (HEK293): -5.5% | max response (KB-3-1): 8.04% | max response (NIH3T3): 3.21% | Potency (C33A): inactive | Potency (CAOV3): inactive | Potency (CASKI): inactive | Potency (Es-2): inactive | Potency (HeLa): inactive | Potency (Hek293T): inactive | Potency (JEG-3): inactive

C[C@H]1C(=O)N2c3ccccc3[C@@]3(O)C[C@@H]4C(=O)N[C@](C)(c5nc6ccccc6c(=O)n54)N1[C@@H]23
max response (HEK293): -0.775% | outcome (KB-3-1): inactive | max response (NIH3T3): -0.721% | Potency (C33A): inactive | Potency (CAOV3): inactive | Potency (CASKI): inactive | Potency (Es-2): inactive | Potency (HeLa): inactive | Potency (Hek293T): inactive | Potency (JEG-3): inactive

O=C(O)/C=C/c1ccc(O)c(O[C@@H]2O[C@H](CO)[C@@H](O)[C@H](O)[C@H]2O)c1
max response (HEK293): -13.2% | outcome (KB-3-1): inactive | max response (NIH3T3): 4.37% | Potency (C33A): inactive | Potency (CAOV3): inactive | Potency (CASKI): inactive | Potency (Es-2): inactive | Potency (HeLa): inactive | Potency (Hek293T): inactive | Potency (JEG-3): inactive

COC(=O)CCc1cc2ccoc2c(OC)c1O[C@@H]1O[C@H](CO)[C@@H](O)[C@H](O)[C@H]1O
max response (HEK293): -10.4% | outcome (KB-3-1): inactive | max response (NIH3T3): 0.737% | Potency (C33A): inactive | Potency (CAOV3): inactive | Potency (CASKI): inactive | Potency (Es-2): inactive | Potency (HeLa): inactive | Potency (Hek293T): inactive | Potency (JEG-3): inactive

C/C=C/c1ccc2oc(-c3ccc(O)c(OC)c3)c(C)c2c1
max response (HEK293): -4.11% | max response (KB-3-1): 6.52% | max response (NIH3T3): -2.29% | Potency (C33A): inactive | Potency (CAOV3): inactive | Potency (CASKI): inactive | Potency (Es-2): inactive | Potency (HeLa): inactive | Potency (Hek293T): inactive | Potency (JEG-3): inactive

Cc1[nH]nc(C(F)(F)F)c1Cc1sc2c(c1C(=O)N1C[C@](C)(O)CO1)c(=O)n(C)c(=O)n2C(C)C
Potency (HEK293): 0.0517 µM (active) | max response (KB-3-1): 1.3% | Potency (NIH3T3): 13 µM (active) | Potency (C33A): inactive | Potency (CAOV3): inactive | Potency (CASKI): inactive | Potency (Es-2): inactive | Potency (HeLa): inactive | Potency (Hek293T): inactive | Potency (JEG-3): inactive

C=C1OC2CC(C(=O)O)C=CC2NC1=O (stereo not given)
max response (HEK293): 3.15% | max response (KB-3-1): 3.04% | max response (NIH3T3): 0.0418% | Potency (C33A): inactive | Potency (CAOV3): inactive | Potency (CASKI): inactive | Potency (Es-2): inactive | Potency (HeLa): inactive | Potency (Hek293T): inactive | Potency (JEG-3): inactive

COc1cc2ncnc(Nc3ccc(O)cc3)c2cc1OC
max response (HEK293): -8.09% | max response (KB-3-1): 3.01% | max response (NIH3T3): 2.24% | Potency (C33A): inactive | Potency (CAOV3): inactive | Potency (CASKI): inactive | Potency (Es-2): inactive | Potency (HeLa): inactive | Potency (Hek293T): inactive | Potency (JEG-3): inactive

CC(C)C(CO)Nc1nc(Nc2ccc(C(=O)O)c(Cl)c2)c2ncn(C(C)C)c2n1 (stereo not given)
max response (HEK293): -4.16% | max response (KB-3-1): 1.82% | max response (NIH3T3): -3.63% | Potency (C33A): inactive | Potency (CAOV3): inactive | Potency (CASKI): inactive | Potency (Es-2): inactive | Potency (HeLa): inactive | Potency (Hek293T): inactive | Potency (JEG-3): inactive
